Bioassay records from PubChem BioAssay.
ELG1 DNA repair – ELG1-dependent DNA repair inhibition; AID 504467; HEK293T ELG1-luciferase reporter, luminescence, 16 h; DNA damage induced by 5-fluorouridine; hit rate 2.3% among 330,000; Potency, µM (doses to about 46.1 µM), most hits filed as inhibitors; further: nearly all actives have a fitted effect of over 55% in size
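Cells (2,000 per well) received 5-fluorouridine plus test compound or DMSO and were incubated 16 hr at 37 °C, 5% CO2. Luciferase activity was read by luminescence 30 min after ONE-Glo addition; signal suppression marked inhibition of damage-induced ELG1 function.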
KB-V1 MDR tox – kills drug-selected multidrug resistant KB-V1 cells | KB-V1 MDR cells viability, CellTiter-Glo, 72 h | Potency, µM (top dose mostly 46.1 µM), usual class: cytotoxic | hit rate 3.4% among 400,000 | AID 1347076; further: nearly all actives have a fitted effect of over 60% in size
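Luminescent ATP read-out (CellTiter-Glo, 10 min) measures survival of drug-selected KB-V1 MDR cells after 72 h, 37 degrees C compound exposure. Medium: phenol-red-free DMEM, 10% FBS. Values from fitted concentration-response curves.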
SW480 rerep – DNA re-replication induction in SW480 cells; Potency, µM (series often up to 46.1 µM), usual class: activators; SW480 DNA re-replication, Hoechst DNA content imaging, 48 h; hit rate 1.8% among 340,000; AID 624297; further: nearly all actives have a fitted effect of over 55% in size
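Image-based read-out: total Hoechst fluorescence of nuclei (405 nm excitation, 500-530 nm emission), with hits raising the fraction of high-intensity nuclei. SW480 colon cells incubated 48 hr with compounds at 37 C.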
KB-3-1 cytotox – KB-3-1 parental cell cytotoxicity; KB-3-1 viability, CellTiter-Glo ATP luminescence, 72 h; Potency, µM (doses to about 46.1 µM), actives largely listed as cytotoxic; hit rate 1.4% among 400,000; further: nearly all actives have a fitted effect of over 60% in size
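Cytotoxicity in the drug-sensitive parental line KB-3-1 was scored as loss of CellTiter-Glo luminescence following 72 h incubation with compound. Values come from curve fitting of normalized concentration-response data.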
MCF10A rerep – induces DNA re-replication in MCF 10a normal breast cells; Potency, µM (top dose mostly 46.1 µM), hits mostly activators; AID 624296; hit rate 2.9% among 350,000; MCF 10A DNA re-replication, Hoechst nuclear intensity, 48 h; further: nearly all actives have a fitted effect of over 50% in size
Each line names hits and unclear results; the compound was inactive in the other large screens. This is a sample that favours compounds with a hit; in the whole collection about 8.1% have one here. The call rests on the fitted dose curve; in most records, active means well fitted curve in the direction sought with a large enough effect; inconclusive means small, poorly fitted or top-dose-only effect, or another doubt; inactive means no such curve, though single readings can be large; an effect the other way counts as inactive or inconclusive.

CCC(C)Cn1c(C)nc2ccccc21 (stereo unspecified)	ELG1 DNA repair 9.2µM
COC(=O)c1ccc(/C=C/c2c(-c3ccsc3)sc3ccccc23)cc1	SW480 rerep 4.1µM, KB-3-1 cytotox inconclusive, MCF10A rerep 16µM
O=C(Cc1ccccc1)Nc1ccc(NC(=O)C2CCCCC2)nc1	ELG1 DNA repair 5.2µM
Cc1cc(C)c2c(N)c(C(=O)Nc3ccc(F)cc3)sc2n1	ELG1 DNA repair inconclusive, KB-3-1 cytotox inconclusive, MCF10A rerep 20.6µM
COc1ccc(OC)c(Nc2nc(-c3sc(N)nc3C)cs2)c1	ELG1 DNA repair 11.6µM
O=S(=O)(c1ccc(Cl)cc1)N1CCN=C1SCc1cccc(Cl)c1	KB-V1 MDR tox 21µM
Cc1[nH]n(-c2ccccc2)c(=O)c1/C=N/Nc1nncc(-c2ccccc2)n1	ELG1 DNA repair inconclusive, KB-V1 MDR tox inconclusive, KB-3-1 cytotox 7.31µM
O=C(COC(=O)c1cc2ccccc2oc1=O)Nc1cccc(Br)c1	none
Cc1ccccc1NC(=O)CN1C(=O)S/C(=C\c2ccc(-c3cc(C(=O)O)ccc3C)o2)C1=O	KB-V1 MDR tox inconclusive, MCF10A rerep inconclusive
COC(=O)c1ccc(NC(=O)Cn2c(=O)oc3ccccc32)cc1	none (no result: ELG1 DNA repair, SW480 rerep, MCF10A rerep)
Cc1nnc(Nc2ccccc2)n(N)c1=O	none
Cc1ccc(Nc2nc(NCc3ccco3)nc3nccnc23)c(C)c1	none (no result: ELG1 DNA repair, SW480 rerep, MCF10A rerep)
CCCN1CCC(=O)N([C@H](CSc2ccc(OC)cc2)CC(C)C)CC1	ELG1 DNA repair inconclusive
Cc1cnc2ncc3sccc3c2c1	none
Cc1cc(C)c2c(c1)cc(C)c1nnc(SCC(=O)Nc3ccccc3N3CCOCC3)n12	ELG1 DNA repair inconclusive
Cc1cccc(C2=NN(c3ccccc3)[C@@H](C(=O)N3CCOC3=O)[C@@H]2c2ccccc2)c1	SW480 rerep 16.4µM, MCF10A rerep inconclusive
CNC(=S)N(CCc1cccc(C)c1)Cc1cc2cc(OC)c(OC)cc2[nH]c1=O	ELG1 DNA repair 13µM, KB-V1 MDR tox inconclusive
Cc1cc(C)cc(NC(=O)Nc2ccc(NC(=O)c3ccccc3O)cc2)c1	SW480 rerep 21µM, MCF10A rerep 18µM
N=c1oc2cc(O)ccc2cc1C(=O)Nc1ccc(Br)cc1	ELG1 DNA repair inconclusive, KB-V1 MDR tox 18µM, SW480 rerep 1.6µM, KB-3-1 cytotox 23µM, MCF10A rerep 5.2µM
CN(CC(=O)Nc1ccccc1N1CCOCC1)CC(=O)Nc1ccc(F)c(F)c1F	none
Cc1ccc(C(=O)Nc2ccc(Cl)cn2)cc1S(=O)(=O)N1CCOCC1	ELG1 DNA repair inconclusive, KB-V1 MDR tox inconclusive
COc1ccc(C2=NN(C(=O)c3ccccc3)C(c3ccc(OC)c(OC)c3)C2)c(O)c1 (stereo unspecified)	ELG1 DNA repair inconclusive
c1ccc(-c2nc(N3CCCCC3)nc3ccccc23)cc1	SW480 rerep inconclusive, MCF10A rerep inconclusive
COc1ccc(Nc2nc(C(C)(C)C)nc3c2nnn3Cc2ccccc2Cl)cc1OC	KB-V1 MDR tox inconclusive, KB-3-1 cytotox inconclusive, MCF10A rerep inconclusive (no result: ELG1 DNA repair)
Cc1nc2ccccn2c1C(=O)N/N=C/c1ccc2c(c1)OCO2	ELG1 DNA repair inconclusive, KB-V1 MDR tox 18µM, SW480 rerep inconclusive, KB-3-1 cytotox inconclusive, MCF10A rerep inconclusive
COc1ccc(NC(=O)/C(C#N)=C\c2cc(C)n(-c3ccc4c(c3)OCO4)c2C)cc1	KB-V1 MDR tox 2.06µM, SW480 rerep 10.3µM, KB-3-1 cytotox inconclusive, MCF10A rerep 5.17µM
COc1ccccc1N(CC(=O)Nc1ccc(Cc2ccncc2)cc1)S(=O)(=O)c1ccccc1	ELG1 DNA repair 18µM, MCF10A rerep inconclusive
CC1CCN(CC(=O)n2c3c(c4ccccc42)CCCC3)CC1	none
COc1cc(OC)c2c(-c3cccc(-c4ccc(OC)c(F)c4)c3)cc(=O)oc2c1	SW480 rerep 1.5µM, KB-3-1 cytotox 0.92µM, MCF10A rerep inconclusive
O=C(CCS(=O)(=O)c1cccs1)Nc1ccc(C(=O)NCc2cccs2)cc1	ELG1 DNA repair 16.4µM, KB-V1 MDR tox inconclusive
[2H]c1c([2H])c([2H])c(-c2nc(N3CCCCCC3)sc2C(=O)c2ccccc2)c([2H])c1[2H]	ELG1 DNA repair inconclusive, SW480 rerep inconclusive, MCF10A rerep 7.31µM
CC(=O)c1cccc(-c2ccnc3c2CC(C(=O)Nc2cccnc2)O3)c1 (stereo unspecified)	none (no result: ELG1 DNA repair, SW480 rerep, MCF10A rerep)
Nc1n[nH]c2cc(=O)n(-c3cccc(C(F)(F)F)c3)nc12	ELG1 DNA repair inconclusive, SW480 rerep 7.31µM
COc1ccccc1CN(C)C(=O)c1cc(S(=O)(=O)N2CCCCCC2)ccc1OC	none (no result: ELG1 DNA repair, SW480 rerep, MCF10A rerep)
COc1ccc2nc(NC(=O)CCc3cc(OC)c(OC)c(OC)c3)sc2c1	ELG1 DNA repair 10µM, KB-V1 MDR tox 21µM
N#Cc1nc(-c2cccs2)oc1NCCN1CCOCC1	KB-V1 MDR tox inconclusive
Cc1ccccc1C(=O)Nc1ccccc1C(=O)NCc1ccccc1	ELG1 DNA repair inconclusive, KB-V1 MDR tox 21µM, MCF10A rerep inconclusive
O=C(c1cccc(Cl)c1)N1CCN(c2ncnc3c2cnn3-c2ccccc2)CC1	ELG1 DNA repair 11.6µM
C/C(=C\C(=O)c1ccc(Br)cc1)Nc1ccc(Cl)cc1	ELG1 DNA repair inconclusive
Cn1nnnc1Sc1ccc([N+](=O)[O-])cc1Cl	SW480 rerep inconclusive, MCF10A rerep inconclusive
COc1ccc(C(=O)Oc2cc3c4c(c2)C(C)=CC(C)(C)N4C(=O)C3=O)cc1OC	ELG1 DNA repair inconclusive
CN(C)c1ccc(C(=O)N2CCN(c3cc(C(F)(F)F)nc4ccccc34)CC2)cc1	ELG1 DNA repair inconclusive
CC(C)(C)c1ccc(C(=O)N2CCNCC2)cc1	none
CCOC(=O)c1c(C)[nH]c(C(=O)COC(=O)c2oc3ccc(OC)cc3c2C)c1C	KB-V1 MDR tox 10.3µM, KB-3-1 cytotox 16.4µM
CCN(CC)c1ccc(/C=C/c2cc(Cl)nc3ccccc23)cc1	none (no result: ELG1 DNA repair, SW480 rerep, MCF10A rerep)
CC(=O)C1=C(O)C(=O)N(c2ccc(O)cc2)C1c1ccccc1F (stereo unspecified)	none
O=C(NCCc1ccc(O)c(Br)c1)c1ccc(Br)o1	none (no result: ELG1 DNA repair, SW480 rerep, MCF10A rerep)
